SW480 rereplic – A quantitative high throughput screen for small molecules that induce DNA re-replication in SW480 colon adenocarcinoma cells; hit rate 1.8% among 340,000; SW480 DNA re-replication, Hoechst DNA content imaging, 48 h; AID 624297, 2012; Potency, µM (series often up to 46.1 µM), without a hit: at the highest dose re-replication activation, usual class: activators; note: potency is the fitted concentration of half-maximal effect; % of control where 0% means no effect; nearly all actives have a fitted effect of over 55% in size
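DNA re-replication was detected as more nuclei of elevated Hoechst intensity after 48 hr exposure to compound (23 nL pinned per well of 250 cells).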
MCF10A rerep – A quantitative high throughput screen for small molecules that induce DNA re-replication in MCF 10a normal breast cells. MCF 10A DNA re-replication, Hoechst nuclear intensity, 48 h. Potency, µM (titrated, usually from 46.1 µM), without a hit: at the top dose activity, positive = re-replication, actives largely listed as activators. hit rate 2.9% among 350,000. AID 624296, 2012; note: potency is the fitted concentration of half-maximal effect; % of control where 0% means no effect; nearly all actives have a fitted effect of over 50% in size
IL1B secr inh – qHTS for Inhibitors of Inflammasome Signaling: IL-1-beta AlphaLISA Primary Screen; activity change, % at 57.5 µM; AID 743279, 2014; hit rate 4.7% among 360,000; THP-1 LPS/ATP IL-1B secretion, AlphaLISA, 16 h; stronger effect = lower value; in the data active = activity change below about -50%; inconclusive = mostly about -30% to -49%; note: % is set by controls: 0 for no effect and ±100 for the full control effect
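THP-1 cells pretreated 1 hr with compounds (up to 57.5 uM final), then stimulated with LPS (250 ng/mL final) plus ATP (1.25 mM final); secreted IL-1B measured by AlphaLISA after 16 hr, decreased signal indicating inhibition.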
KB-3-1 cytotox – qHTS assay for MDR1-selective chemotherapeutics: Primary screen using the parental adenocarcinoma cell KB-3-1; Potency, µM (highest dose often 46.1 µM), usual class: cytotoxic; KB-3-1 viability, CellTiter-Glo ATP luminescence, 72 h; AID 1347075, 2019; hit rate 1.4% among 400,000; note: potency is the fitted concentration of half-maximal effect; % is set by controls: 0 for no effect and ±100 for the full control effect; nearly all actives have a fitted effect of over 60% in size
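Multi-concentration cytotoxicity screen in KB-3-1 cells grown in DMEM lacking phenol red with 10% FBS. After 72 h at 37 °C with compound, ATP-dependent luminescence was recorded.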
KB-V1 cytotox – qHTS assay for MDR1-selective chemotherapeutics: Primary screen using the drug-selected MDR subline cells KB-V1 | KB-V1 MDR cells viability, CellTiter-Glo, 72 h | Potency, µM (series often up to 46.1 µM), hits mostly cytotoxic | hit rate 3.4% among 400,000; note: potency is the fitted concentration of half-maximal effect; % is set by controls: 0 for no effect and ±100 for the full control effect; nearly all actives have a fitted effect of over 60% in size
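Readout: CellTiter-Glo luminescence, 10 min after addition. Cells: KB-V1 MDR subline, 72 h at 37 degrees C with compound. Analysis: corrected, normalized data fitted to concentration-effect curves.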
An asterisk follows results filed as active; i = inactive; ? = inconclusive; . = no result shown. Most compounds without a hit are left out; they make up all but 9.9% or so of the library. Unless noted, calls come from the whole dose curve; as a rule, active = well fitted curve in the direction sought with a large enough effect; inconclusive = small, poorly fitted or top-dose-only effect, or another doubt; inactive = no such curve, though single readings can be large; an effect the other way counts as inactive or inconclusive.

SMILES | SW480 rereplic | MCF10A rerep | IL1B secr inh | KB-3-1 cytotox | KB-V1 cytotox
C/C(=N/NC(=O)CN1CCN(S(=O)(=O)c2ccc(C)cc2)CC1)c1ccco1 | -19% | 0% | 59 | i | i
CCCCC(=O)N1C/C=C\C(c2ccc(OC)cc2)N(Cc2ccc(F)cc2)C(=O)[C@H]1Cc1ccccc1 (stereo partly drawn) | 3.7µM* | ? | -19 | ? | i
c1ccc(CCN(Cc2ccccc2)C2CCN(C3CCCC3)CC2)cc1 | -2% | 22% | -4 | i | i
C[C@@H]1CCCCO[C@H](CN(C)Cc2ccc(C(=O)O)cc2)[C@@H](C)CN([C@H](C)CO)C(=O)c2cc(N(C)C)ccc2O1 | . | . | -6 | i | i
COc1ccc(-c2sc3cc(OC)c(OC)cc3c2-c2ccc(O)cc2)cc1 | 21µM* | ? | -54* | i | i
Cc1ccc(S(=O)(=O)/N=C(\CN2CCOCC2)N2CCCC2)cc1 | -7% | -15% | -25 | i | ?
c1ccc(N2CCN(c3c4c(nc5ncnn35)CCC4)CC2)cc1 | -12% | 2% | -1 | i | 2.9µM*
COc1ccc(C(=O)/C(C#N)=N/Nc2cccc([N+](=O)[O-])c2)cc1 | ? | ? | -13 | ? | 5.8µM*
O=C(Nc1cccc(F)c1)Nc1cccc(Cl)c1 | ? | 7% | -88* | i | i
Cc1ccc(-c2nnc(-c3ccc4ccccc4c3)o2)cc1 | ? | 6.5µM* | -9 | ? | i
COCCn1c(=S)[nH]c2cc(C(=O)N3CCC(C(N)=O)(N4CCCCC4)CC3)ccc2c1=O | -2% | -2% | 13 | i | i
Cc1cc(C)nc(/N=C(\N)Nc2ccc(C(C)C)cc2)n1 | ? | ? | -99* | i | ?
Cn1cc(Br)c(C(=O)N/N=C/c2cc3c(cc2Cl)OCO3)n1 | 24% | 1% | ? | ? | i
COc1ccccc1/C=C/C(=O)Nc1ccc(S(=O)(=O)Nc2cc(C)on2)cc1 | -5% | -5% | 1 | . | .
COC(=O)C1NN=C(C(=O)c2ccc(Cl)cc2)C1c1ccc(OC)cc1 (stereo not drawn) | -1% | -25% | 7 | i | ?
CCc1ccc(OCC(O)CN2CCC(CN3C(=O)c4cccc5cccc(c45)C3=O)CC2)cc1 (stereo not drawn) | -1% | -11% | -10 | 23µM* | ?
Cc1nc(N/N=C/c2ccc(O)cc2O)cc(N2CCOCC2)n1 | ? | ? | -99* | ? | ?
O=C(N/N=C/C(Cl)=C/c1ccccc1)c1ccco1 | -8% | -5% | 0 | i | i
COc1cccc(/C=C/C(=C2/C(=O)N(c3ccccc3)N=C2C)c2ccc(C)cc2)c1OC | -5% | -1% | 0 | i | ?
COCCN(C(=O)CSc1ncn[nH]1)c1c(N)n(Cc2ccccc2)c(=O)[nH]c1=O | -1% | -1% | 29 | i | ?
C[n+]1ccccc1COc1ccc(C(C)(C)C)cc1 | -691% | 22% | -5 | 23µM* | ?
Cc1cc(C)c(NC(=O)C(C)n2c(=O)c(C(F)(F)F)nc3ccccc32)c(C)c1 (stereo not drawn) | . | . | . | i | i
Cc1cc2c(N=NC(=O)C3CC3c3ccccc3)c(O)[nH]c2cc1Br (stereo not drawn) | 0% | -8% | 15 | i | ?
CC1CC(C)(C)NC(=S)N1CCC(=O)Nc1ccc2c(c1)OCCO2 (stereo not drawn) | ? | ? | 61 | 23µM* | ?
Cc1c(-c2ccc(Br)cc2)nc2ccccn12 | -4% | ? | -81* | i | 21µM*
SMILES | SW480 rereplic | MCF10A rerep | IL1B secr inh | KB-3-1 cytotox | KB-V1 cytotox
COc1ccc(C)c2sc(N(CCN(C)C)C(=O)c3ccc4ccccc4c3)nc12 | -15% | 0% | -54* | i | i
OCCn1c(-c2ccc3c(c2)OCO3)csc1=Nc1ccccc1 | -1% | ? | -62* | ? | i
COc1ccccc1NC(=O)COc1ccc(Br)cc1CNC1CCCC1 | 11% | 21% | -86* | i | ?
OCCN1CCN(Cc2cc(Cl)c3cccnc3c2O)CC1 | 3.3µM* | ? | 72 | ? | 5.8µM*
O=C(CCOc1ccccc1)Nc1ccccc1[N+](=O)[O-] | -5% | -8% | 0 | i | i
CCOc1ccc(CNC(=O)CC(C)n2nc(C)cc2C)cc1OC (stereo not drawn) | . | . | . | i | i
CN(C)c1ccc(C=Cc2cnccn2)cc1 | ? | 18µM* | -12 | i | i
CCCn1nc(NS(=O)(=O)c2cccc3nonc23)c2cc3cccc(C)c3nc21 | 12% | ? | 13 | i | i
Cc1ccc2nc(SCC(=O)NNC(=O)c3ccccc3)[nH]c2c1 | -6% | -4% | 76 | i | i
Cc1cc(N2CCCCC2C)nc(-c2ccccc2O)n1 (stereo not drawn) | ? | 18% | -10 | i | i
Cc1cc(-c2nnc(CCC(=O)NCc3ccc(OC(F)(F)F)cc3)o2)no1 | 4% | 1% | 33 | i | i
COc1ccc2c(c1)cc1c(=O)n(CC(=O)NC3CC3)nc(C)n12 | . | . | . | i | i
CN1CCN(c2ccc(S(=O)(=O)N3CCCCC3)cc2NC(=O)/C=C/c2ccc(OC(F)F)cc2)CC1 | ? | ? | -80* | i | ?
COc1ccc(NC(=O)C2CCCO2)cc1OC (stereo not drawn) | 1% | -3% | -1 | i | i
COc1ccc(-c2c(-c3cc(OC)cc(OC)c3)n(C)c3ccc(-c4cnc(OC)nc4)cc23)cc1 | 12% | -3% | -2 | i | i
Cc1nc(N)ncc1-c1ccc2c(c1)OCO2 | -9% | -10% | -2 | ? | 12µM*
O=C(NCCc1ccccc1)c1ccco1 | 3% | 0% | 5 | i | i
CC(C)(O)CN(C(=O)C(c1ccccc1)c1ccccc1)C1CCCCC1 | 11% | 5% | -63* | i | 13µM*
Cc1ccc(NS(=O)(=O)c2sc3ccc(Cl)cc3c2C)cc1 | -1% | ? | -85* | i | i
O=C(c1cccc(F)c1)N1CCC(c2c[nH]c3ccccc23)(c2c[nH]c3ccccc23)CC1 | . | . | . | i | i
Cc1sc2c(c1C)c(=O)n(CCc1ccccc1)c(=O)n2Cc1cccc(F)c1 | . | . | . | i | i
CCN1CCN(C(c2cccs2)C(C)NC(=O)c2ccccc2OC)CC1 (stereo not drawn) | -2% | 12% | -1 | i | i
COc1cc(/C=C/C(=O)c2ccc(O)cc2)ccc1OCC#N | . | ? | ? | 6.5µM* | 18µM*
CCN(CC)S(=O)(=O)c1csc(C(=O)Nc2ccccn2)c1 | 3% | 4% | 19 | i | 23µM*
COC(=O)[C@@]1(Cc2ccc(OC)cc2)[C@H]2c3cc(C(=O)N4CCCC4)n(Cc4ccccc4)c3C[C@H]2CN1C(=O)c1ccccc1 | . | . | -66* | ? | 10µM*
CCOC(=O)c1sc(N(Cc2ccccc2)C(=O)COC(=O)c2ccc(O)cc2)nc1C | ? | 9.2µM* | ? | i | i
O=C(CN1CCN(c2ccc(F)cc2)CC1)c1ccc(O)cc1O | ? | -4% | 8 | i | i

Screening data: PubChem, National Center for Advancing Translational Sciences (NCATS)
